High-throughput results (PubChem)
aSyn UTR act: Activators via SNCA 5'UTR binding, MLPCN; alpha-synuclein 5'UTR reporter, activators screen; activity score, % (tested at 7.5 µM), hits read low; 300,000 tested, 7.1% active; AID 1814; in the data active = activity score below about -60%
Hits are given with their value; 0 = inactive. A selection follows.

SMILES	aSyn UTR act
O=c1c(C=NCCN2CCNCC2)c(-c2ccccc2)[nH]n1-c1ccc([N+](=O)[O-])cc1	-93.9
COc1cc2ccccc2cc1C(=O)Nc1ccc(Cc2ccncc2)cc1	-129
CC(C)OCCOc1ccc2oc(-c3ccco3)cc(=O)c2c1	-115
Cc1cccc(NC(=O)c2c(C)nn(-c3ccccc3)c2Cl)c1	-96.5
O=C(CN1CCOCC1)Nc1ccc(-c2nc3ccccc3[nH]2)cc1	-110.6
COc1ccc(CCNC(=O)Nc2ccccc2[N+](=O)[O-])cc1	-130
COC(=O)Cc1c(C)c2ccc(OC(C)C)cc2oc1=O	-156.4
Cc1ccc(C(=O)/C=C/Nc2cccc([N+](=O)[O-])c2)o1	-167
COC(=O)c1ccc(Nc2nc3ccc(C)cc3n3cnnc23)cc1	-98
O=C(N/N=C/c1cc(Br)cs1)c1ccc2c(c1)OCCO2	-343.5
CCOc1cc(/C=C2\CN(C)C/C(=C\c3ccc(O)c(OCC)c3)C2=O)ccc1O	0
Nc1ccc2nc(N3CCOCC3)sc2c1	-69
O=C(CSCc1ccco1)c1ccc(Cl)s1	-116
N#C/C(=C\c1cccs1)C(=O)Nc1ccccn1	-75
O=C(CC1Sc2ccccc2NC1=O)c1ccc(Br)cc1 (stereo unspecified)	-218.0
CCc1ccc2nc(/N=C(\N)NC(=O)c3ccccc3)nc(C)c2c1	-120.2
Cc1cc(CN2CCCC(C(=O)Nc3ccc(-c4nc5ccccc5[nH]4)cc3)C2)n[nH]1 (stereo unspecified)	-121
O=C(O)COc1ccc(/C=C/C(=O)c2ccc(C3CCCCC3)cc2)cc1	-114.6
Cc1cc(C(=O)NCCC2=CCCCC2)no1	-81.2
CCC(C)(C)n1nnnc1C(c1ccc2ncccc2c1)N1CCN(c2nc3ccccc3s2)CC1 (stereo unspecified)	0
CCC(C)(C)c1ccc(Oc2ccc(N)cc2)cc1	0
Cc1ccc(OCc2ccc(C(=O)Nc3nc4ccccc4n3Cc3ccccc3)o2)c([N+](=O)[O-])c1	0
COc1ccc(/C=C2\N=C(c3ccccc3Cl)NC2=O)cc1	-124
CCOC(=O)CC(=O)CSc1ncnc2c1cnn2-c1ccccc1	-105
O=C(NCCCn1ccnc1)c1cc(-c2cccs2)on1	-293.7
SMILES	aSyn UTR act
OC1CCCN(c2c3c(nc4cc(-c5cccc(F)c5)nn24)CCCC3)C1 (stereo unspecified)	-99
Cc1ccc(NC(=O)Nc2ccc3c(c2)nc(C)n3C)cc1C	-127
Cc1cc(O)c(NC(=O)c2ccco2)cc1C	-98
Cc1ccc(NC(=O)Nc2cccs2)cc1	-130
Cc1ccc(N2C(=O)c3ccc(N)cc3C2=O)cc1C	-131.3
COc1ccc(-c2nsc3c(N4CCN(S(=O)(=O)c5ccccc5F)CC4)ncnc23)cc1	-69.3
CCC(C)(C)c1ccc(Oc2cccc(C(=O)O)c2)cc1	-94.6
Cc1[nH]nc(SCC(=O)N2CCCCC2)c1[N+](=O)[O-]	-91.5
Fc1cccc2sc(Nc3nc4ccccc4s3)nc12	-309
O=C(Nc1nc2ccccc2s1)c1ccc(OCC2CCCO2)cc1 (stereo unspecified)	-88.6
CCCNC(=O)c1ccc2c(=O)c(O)c(-c3cccc(Br)c3)[nH]c2c1	0
CCOC(=O)c1nn(-c2ccc(C)c(C)c2)c(=O)c2c(N)scc12	0
CCOC(=O)c1ccc(NC(=S)Nc2ccc(C)cc2)cc1	-145
Cc1cccc(NC(=S)NC(=O)c2ccc(Br)o2)c1C	-74.1
Cc1cccc(NC(=O)c2ccc3ccccc3n2)c1C	-68
CCCNc1c(F)c(F)c2c(C)c3ccccc3nc2c1F	-80.2
Nc1nc(-c2ccccc2)cc(-c2ccccc2O)n1	-123
COc1ccc(N=Nc2[nH]c3ccc(C)cc3c2O)cc1	-125
Cc1cc(C)n2cc(CSc3nc4ccccc4s3)nc2n1	-107
O=C(Nc1nccs1)c1cc2c(s1)-c1ccccc1OC2	-218.1
CCCNC(=O)C1CC(=O)N(c2ccc(OCc3ccc(F)cc3)cc2)C1 (stereo unspecified)	-92.1
Nc1c(C(=O)Nc2ccc3c(c2)OCCO3)nnn1Cc1cccc(Cl)c1	-152.9
CCCCSc1nsc(NC(C)=O)n1	-134.7
Cc1nc(-c2ccccn2)sc1C(=O)Nc1ccc(Cl)c(Cl)c1	-78.4
COc1ccc(NC(=O)c2cccs2)cc1O	-134.9
SMILES	aSyn UTR act
Nc1ccc2c(c1)Cc1cc([N+](=O)[O-])ccc1-2	-79
Cc1ccc2nc(-c3ccc(NC(=O)CSc4ccccc4)cc3)[nH]c2c1	-97.7
Cc1cc(/C=C2\SC(=S)N(Cc3ccco3)C2=O)c(C)n1-c1ccccc1	-74.0
O=C(c1ccco1)N1CCn2c1nc1ccccc12	-124
Cc1ccc(-n2nc(C)c(NC(=O)CCl)c2C)cc1C	-220
Cc1cc(C(=O)Nc2sc3c(c2C#N)CCC3)no1	-107
CCc1ccc(N2C(=O)Cc3c2nc(N)c(C#N)c3N)cc1	-159.9
COc1ccc(CCNCC(O)Cn2c3ccccc3c3ccccc32)cc1OC (stereo unspecified)	0
C(=N\Nc1nc2ccccc2[nH]1)/c1cccc2nccnc12	0
O=C(/C=C/c1cc(Br)ccc1F)Nc1cccnc1	-118
O=C(c1cc2ccccc2oc1=O)N1CCN(c2ncccn2)CC1	-92
CC(C)CNC(=O)c1cc(-c2ccc3c(c2)OCO3)on1	-100
COc1ccc(NC(=O)Nc2nnc(C(C)(C)C)s2)cc1	-67
CN(C)c1ccc(/C=C2\SC(=O)N(CCc3nnc(N)s3)C2=O)cc1	0
